Screens from PubChem.
D3 antag: D3 dopamine receptor (human) antagonism; max response, negative = inhibition, %; D3R cells, DiscoveRx beta-arrestin luminescence, antagonist mode; stronger effect = lower value; 360,000 tested, 2.5% active; AID 652054; P35462; in the data active = max response below about -50%; inconclusive = no clear call, values can overlap the other calls
Target sequence (P35462 whole entry, looked up): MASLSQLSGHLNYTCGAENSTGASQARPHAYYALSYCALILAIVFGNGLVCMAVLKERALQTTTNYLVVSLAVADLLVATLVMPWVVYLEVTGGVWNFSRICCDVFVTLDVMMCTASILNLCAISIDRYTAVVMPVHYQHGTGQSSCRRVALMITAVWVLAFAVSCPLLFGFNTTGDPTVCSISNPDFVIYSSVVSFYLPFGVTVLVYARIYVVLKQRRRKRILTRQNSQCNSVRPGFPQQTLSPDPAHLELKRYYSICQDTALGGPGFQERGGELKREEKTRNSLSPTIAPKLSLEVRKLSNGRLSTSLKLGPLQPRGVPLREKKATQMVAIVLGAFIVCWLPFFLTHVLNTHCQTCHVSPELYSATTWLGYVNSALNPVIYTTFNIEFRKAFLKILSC
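Cells expressing the human receptor were seeded at 1500 cells/well, incubated overnight at 37 degrees C in 5% CO2, then exposed to library compounds with dopamine controls for 90 minutes at 37 degrees C before luminescent detection.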
TGFb inhibitor: blocks TGF-b signaling; AID 588855; 410,000 tested, 1.2% active; Potency, µM (series often up to 46.1 µM), usual class: inhibitors; HepG2 CAGA-GFP TGF-b/SMAD3 reporter, GFP fluorescence, 18 h; TGF-beta stimulated, 500 pg/mL final; note: nearly all actives have a fitted effect of over 65% in size
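First, reporter cells (HEPG2 CAGA-GFP) rested 2 h at 37 degrees C. Next, compounds were pinned in and TGF-beta added to 500 pg/mL final. After 18 h, GFP was imaged per cell and summed per well.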
DRD3 agonist: agonists of human D3 dopamine receptor; D3R DiscoveRx beta-arrestin cells, luminescence, 90 min; 410,000 tested, 0.58% active; max activation, %; AID 652048; P35462; in the data active = max activation above about 30%
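Cells at 1500/well, incubated overnight, then treated with pinned compounds (dopamine as control) for 90 min at 37 degrees C. DiscoveRx reagent added for 30 - 60 minutes at room temperature; luminescence read.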
HepG2 tox-1: HepG2 cytotoxicity, counter-screen for TGF-b inhibitors; HepG2 CAGA-GFP viability, ATP luminescence, 18 h; Potency, µM (series often up to 46.1 µM), usual class: cytotoxic; 410,000 tested, 0.76% active; AID 588856
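HepG2 CAGA-GFP cells (1000/well, DMEM with 1% FBS) received compound, then TGF-beta at 500 pg/mL final, and were incubated 18 hours at 37 degrees C. Viability was read by CellTiter-Glo luminescence. Media-only wells were set as complete cell-killing and DMSO as no toxicity.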
ATXN2 expr inh: reduces ATXN2 reporter expression in HEK-293 cells. AID 1745845. 360,000 tested, 0.72% active. HEK-293 ATXN2-luciferase reporter, luminescence, 24 h. Potency, µM (titrated, usually from 57 µM), usual class: inhibitors; note: nearly all actives have a fitted effect of over 55% in size
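qHTS (up to 57 uM final) was run with 24 h compound exposure of reporter cells at 37 °C. Each well was multiplexed: SteadyGlo luminescence measured ATXN2-luciferase expression after a fluorogenic Gly-Phe-AFC viability readout (25 uM final).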
S2 tox: cell viability loss in ATXN counter-screen; Potency, µM (titrated, usually from 56.7 µM), actives largely listed as cytotoxic; 400,000 tested, 0.49% active; S2 cells (HEK-293 line with an ATXN2-luciferase reporter) viability, CellTiter-Fluor protease fluorescence, 24 h; note: nearly all actives have a fitted effect of over 40% in size
TGFb confirm: TGF-b pathway inhibition, cherry-pick retest | shares compounds with TGFb inhibitor | HepG2 CAGA-GFP TGF-b reporter, GFP fluorescence, 18 h; cells stimulated with TGF-beta, 500 pg/mL | Potency, µM (doses to about 46.1 µM), most hits filed as inhibitors | 1,600 tested, 63% active | AID 720534; note: nearly all actives have a fitted effect of over 65% in size
HepG2 tox-2: toxic to HepG2 cells in TGF-b counterscreen; HepG2 CAGA-GFP viability, ATP luminescence, 18 h; cells stimulated with TGF-beta, 500 pg/mL; Potency, µM (series often up to 46.1 µM), hits mostly inhibitors; 1,600 tested, 27% active; shares compounds with TGFb inhibitor; note: nearly all actives have a fitted effect of over 70% in size
CCL64 TGFb inh: orthogonal confirmation of TGF-b inhibitors in CCL64 cells | AID 720536 | shares compounds with TGFb inhibitor | 1,600 tested, 41% active | Potency, µM (doses to about 46.1 µM), usual class: inhibitors | CCL64 CAGA-GFP reporter, TGF-b stimulated, GFP fluorescence, 18 h; note: nearly all actives have a fitted effect of over 65% in size
COP TGFb inh: validation of TGF-b inhibitors in HepG2 COP promoter reporter | shares compounds with TGFb inhibitor | Potency, µM (highest dose often 46.1 µM), usual class: inhibitors | HepG2 COP-GFP TGF-b reporter, GFP fluorescence, 18 h; cells stimulated by added recombinant TGF-beta | AID 720537 | 1,600 tested, 3% active; note: nearly all actives have a fitted effect of over 70% in size
Large screens that a line does not name were inactive (follow-up assays come after a bar, where shown); ! = not active in a repeat. Only some compounds are listed: those with a hit (about 4.8% of all), similar ones and a draw of the others. Unless noted, calls come from the whole dose curve; as a rule, active = well fitted curve in the direction sought with a large enough effect; inconclusive = small, poorly fitted or top-dose-only effect, or another doubt; inactive = no such curve, though single readings can be large; an effect the other way counts as inactive or inconclusive.

COc1ccc(CCNC(=O)c2cccs2)cc1OC	none
CCOc1ccc(CN2CCN(C(=O)c3cccc4ccccc34)CC2)cc1	TGFb inhibitor inconclusive, ATXN2 expr inh inconclusive | TGFb confirm 9.2µM | HepG2 tox-2 inconclusive | CCL64 TGFb inh inactive | COP TGFb inh inactive
Brc1cc(Br)c[n+](CCc2ccccc2)c1	none (no result: D3 antag, DRD3 agonist, ATXN2 expr inh, S2 tox)
Cc1ccnc(NC(=O)CCCOc2cc(=O)n(C)c3ccccc23)c1	TGFb inhibitor 2.2µM, ATXN2 expr inh 1.3µM! | TGFb confirm 5.8µM | HepG2 tox-2 4.1µM | CCL64 TGFb inh 26µM | COP TGFb inh inactive
Cc1cccc(NC(=O)c2oc3ccccc3c2NC(=O)Cc2coc3cc(C)cc(C)c23)c1	TGFb inhibitor inconclusive (no result: D3 antag)
C[C@]12c3[nH]c4ccc(Cl)cc4c3CCN1C(=O)[C@@H](CC(=O)NCc1cccc(C(F)(F)F)c1)C[C@@H]2C(=O)N1CCOCC1	TGFb inhibitor 10µM, ATXN2 expr inh inconclusive (no result: S2 tox) | TGFb confirm 16µM | HepG2 tox-2 inactive | CCL64 TGFb inh 15µM | COP TGFb inh inactive
O=C(Nc1cccc(C(F)(F)F)c1)Nc1ccc(N2CCCC2)c(S(=O)(=O)Nc2ccccc2Cl)c1	D3 antag inconclusive, TGFb inhibitor 2.8µM, ATXN2 expr inh inconclusive, S2 tox inconclusive | TGFb confirm 4.1µM | HepG2 tox-2 9.2µM | CCL64 TGFb inh 5.2µM | COP TGFb inh inactive
Cc1ccc(C(=O)NCCc2nnc3n2CCN(C(=O)c2ccnc(Cl)c2)CC3)cc1	none (no result: D3 antag, TGFb inhibitor, DRD3 agonist, HepG2 tox-1, ATXN2 expr inh)
COC(=O)c1cc2c(s1)-c1cc(F)ccc1OC2	none (no result: S2 tox)
O=C(NCc1nc2ccccc2[nH]1)C1=C[C@H](c2ccc(Br)cc2)C[C@H](OCc2ccc(CO)cc2)O1	S2 tox inconclusive
O=C(Nc1cccc(Cl)c1)c1ccc2c(c1)CCN2S(=O)(=O)c1ccccc1	S2 tox inconclusive (no result: D3 antag)
COc1ccc(CCNC(=O)c2ccc(Cn3c(=O)c4cccn4c4cccnc43)cc2)cc1OC	none (no result: D3 antag, ATXN2 expr inh, S2 tox)
Cc1nc([N+](=O)[O-])c(Br)n1CC(=O)c1ccccc1	TGFb inhibitor inconclusive
COc1ccc(C)cc1S(=O)(=O)N(CC(=O)NCc1ccc(Cl)cc1)Cc1ccccc1	TGFb inhibitor 12.6µM | TGFb confirm inconclusive | HepG2 tox-2 inconclusive | CCL64 TGFb inh inconclusive | COP TGFb inh inactive
CCCNC(=O)c1ccc2c(=O)c(O)c(-c3ccc(Cl)c([N+](=O)[O-])c3)[nH]c2c1	TGFb inhibitor 7.1µM, S2 tox inconclusive | TGFb confirm 5.2µM | HepG2 tox-2 inconclusive | CCL64 TGFb inh 6.5µM | COP TGFb inh inactive
O=C(CCCCn1c(=O)c2ccccc2n(Cc2ccc(Cl)cc2)c1=O)NCc1ccccc1Cl	none (no result: D3 antag)
CCOc1c(N2CCOCC2)cnn(C)c1=O	none (no result: D3 antag, TGFb inhibitor, DRD3 agonist, HepG2 tox-1)
Cc1ccc(OCC(=O)N/N=C\c2cn(Cc3ccccc3)c3ccccc23)cc1C	TGFb inhibitor 11µM | TGFb confirm 5.2µM | HepG2 tox-2 5.2µM | CCL64 TGFb inh inactive | COP TGFb inh inactive
CCC[C@@H](CN1CCC[C@H]1CN1C(N)=NC[C@H]1CC(C)C)N1C[C@@H](Cc2ccccc2)N(CCCC2CCCC2)C1=N	none
Cc1cccc(N(C)S(=O)(=O)c2nnc(NC(=O)C(C)(C)C)s2)c1	none (no result: D3 antag, ATXN2 expr inh, S2 tox)
CC1=C(C(=O)N(C(C)C)C(C)C)CC(CC(=O)NCCc2ccccn2)C(=O)N1Cc1ccc(C(C)(C)C)cc1 (configuration not stated)	TGFb inhibitor 8.9µM, S2 tox inconclusive | TGFb confirm inactive | HepG2 tox-2 inactive | CCL64 TGFb inh inconclusive | COP TGFb inh inactive
COc1cc(C(=O)N/N=C/c2cn(Cc3ccccc3)c3ccccc23)ccc1O	none
CCOC(=O)c1cccc(NC(=O)Nc2ccc(OCC)cc2)c1	S2 tox inconclusive (no result: ATXN2 expr inh)
COC(=O)c1ccccc1NC(=O)COc1ccccc1C(=O)Nc1ccccc1	TGFb inhibitor inconclusive (no result: D3 antag, DRD3 agonist, ATXN2 expr inh, S2 tox)
CC1=C(C(=O)N(C(C)C)C(C)C)CC(CC(=O)NCc2cccc3ccccc23)C(=O)N1Cc1ccc(C(C)(C)C)cc1 (configuration not stated)	TGFb inhibitor 7.9µM, ATXN2 expr inh inconclusive, S2 tox inconclusive | TGFb confirm 16µM | HepG2 tox-2 inconclusive | CCL64 TGFb inh inconclusive | COP TGFb inh inactive
CC(=O)Nc1ncc(Cc2cc(Cl)ccc2Cl)s1	TGFb inhibitor inconclusive (no result: ATXN2 expr inh) | TGFb confirm inconclusive | HepG2 tox-2 inactive | CCL64 TGFb inh inactive | COP TGFb inh inactive
NS(=O)(=O)c1ccc(N2N=C(c3ccccc3)CC2c2cccc(F)c2)cc1 (configuration not stated)	TGFb inhibitor inconclusive
O=C(Nc1ccccc1C(F)(F)F)N1CCC(n2c(=O)[nH]c3ccccc32)CC1	none
CCCN1CCN(CCCNC(=O)c2cc3c(s2)-c2ccccc2OC3)CC1	D3 antag inconclusive, TGFb inhibitor inconclusive, ATXN2 expr inh inconclusive
CC1C(=O)N(Cc2cn(CCC3OCCCO3)nn2)CCS(=O)(=O)N1Cc1ccc(-c2ccc(Cl)cc2)cc1 (configuration not stated)	TGFb inhibitor 13µM, ATXN2 expr inh 18µM, S2 tox 28µM | TGFb confirm inconclusive | HepG2 tox-2 inconclusive | CCL64 TGFb inh inconclusive | COP TGFb inh inactive
Fc1ccc(-c2csc3ncnc(N4CCc5ccccc5C4)c23)cc1	TGFb inhibitor 18µM, DRD3 agonist 46, S2 tox inconclusive | TGFb confirm 16µM | HepG2 tox-2 inconclusive | CCL64 TGFb inh inconclusive | COP TGFb inh inactive
Cc1ccc(C)c(C(=O)N2CCC(C3(c4ccccn4)NC(=O)N(CC4CCCO4)C3=O)CC2)c1 (configuration not stated)	none (no result: D3 antag, TGFb inhibitor, DRD3 agonist, HepG2 tox-1, ATXN2 expr inh)
